Experimental findings from PubChem BioAssay (EPA / NIEHS) are described below.

The source holds several records for some structures; these can differ, active in one and inactive in another. The source made the active and inactive calls. How the source made its calls: active means hit-call score of the fitted dose curve at least 0.9, where 1 is the maximum; inactive means score below 0.9.

This test is described as follows: ATG_AP_1_CIS: Attagene CIS-FACTORIAL HepG2 Assay for human Activator Protein 1 (AP-1) (AID 2282931). To be noted: HepG2 Attagene cis-factorial AP-1 reporter mRNA; actives raise or lower the signal. As to the method: ATG_CIS is a cell-based, multiplexed-readout assay that uses HepG2, a human liver cell line, with measurements taken at 24 hours after chemical dosing in a 24-well plate.ATG_AP_1_CIS is one of 52 assay component(s) measured or calculated from the ATG_CIS assay. It is designed to make measurements of mRNA induction, a form of inducible reporter, as detected with fluorescence intensity signals by Reverse transcription polymerase chain reaction (RT-PCR) and Capillary electrophoresis technology.Data from the assay component ATG_AP_1_CIS was analyzed into 1 assay endpoint. This assay endpoint, ATG_AP_1_CIS, was analyzed with bidirectional fitting relative to DMSO as the negative control and baseline of activity. Using a type of inducible reporter, measures of mRNA for gain or loss-of-signal activity can be used to understand the reporter gene at the transcription factor-level as they relate to the gene FOS and JUN. Furthermore, this assay endpoint can be referred to as a primary readout, because this assay has produced multiple assay endpoints where this one serves a reporter gene function. To generalize the intended target to other relatable targets, this assay endpoint is annotated to the dna binding intended target family, where the subfamily is basic leucine zipper.
Human liver HepG2 cells are transiently transfected with multiple reporter transcription units (MRTUs) in 6-well plates using FuGene 6 reagent (Roche; 3 ml FuGene/1 mg DNA). The MRTU constructs are regulated by a cis-regulating element (promoter). […] A major difference between the CIS and TRANS system is that in CIS activities of endogenous TFs are measured, whereas the TRANS assay evaluates changes in activities of exogenous, chimeric NR-Gal4 proteins. […] At the end of 24 hour incubation, total RNA was isolated using TriZol reagent (Invitrogen). The isolated RNA is then reverse-transcribed using oligo(dT) primer and Mo-MLV reverse transcriptase (Invitrogen) with DNAse I (Ambion) treatment for 30 min. The one-tenth of the produced cDNA was amplified by PCR using Taq DNA polymerase (Invitrogen) and two reporter sequence-specific primers. The PCR products were fluorescently labeled by primer extension with 6-arboxyfluorescein (6-FAM) 5'-labeled reporter sequence-specific primer (2 min at 95 C, 20 s at 68 C and 10 min at 72 C) and these products were digested with 5U of HpaI (New England Biolabs) for 2h at 37 C. The fragments were purified using Qiaquick PCR columns (Qiagen), analyzed on an ABI 3130xL genetic analyzer (Applied Biosystems) with peak positions identified by using a set of X-rhodamine (ROX)-labeled MapMarker1000 molecular weight standards (BioVentures). The raw capillary electrophoresis data was processed using Attagraph software (Attagene).
For the compound `NNC(=O)OCc1ccccc1`, the call was inactive. Take `CC(=O)c1ccc(C)cc1`: the result was inactive. The same measure, in the same setting: with `CC(CO)c1ccccc1` (stereo not given) the entry was “inactive”; with `C1=COCCC1`, “inactive”. As for `CC1(C)CC(N)CC(C)(CN)C1` (stereo not given), the result was inactive.

For the compound `COC(=O)c1ccc(C(=O)OC)cc1`, the call was inactive. On the same count and under the same terms, with `CCCCOCCOCCO` the entry was “inactive”. Same read-out and setting: then `C=C(C)C(N)=O`, with “inactive”; and `CCCC1CCC(=O)CC1`, with “inactive”. For `CCC(C)C1CCCCC1=O` (stereo not given), the call was inactive. What is called AC50 is the concentration at which the activity in the assay is half-maximal. For the compound `CC(=O)OC/C=C(C)/C=C/C=C(C)/C=C/C1=C(C)CCCC1(C)C`, the half-maximal activity concentration (AC50) was 40.6 µM (active).

For `CCCCCCCCSCc1cc(C)c(O)c(CSCCCCCCCC)c1`, the compound was called inactive.

In the case of `C#C[C@]1(O)CC[C@H]2[C@@H]3CCc4cc(O)ccc4[C@H]3CC[C@@]21C`, the AC50 is 47.3 µM (active) and the result was inactive.

On to `CCCC1CCOC(C)S1` (stereo not given), for which the call was inactive. For `CCCCCCC(C)O` (stereo not given), the call was inactive. The same measure, in the same setting: with `C=C(C)CCCC(C)CCO` (stereo not given) the entry was “inactive”. On to `CC1COC(=O)O1` (stereo not given), for which the result was inactive. Consider `ClCCOCCOCCCl`, for which the result was inactive. Same read-out and setting: then `CC(C)CCCC(C)(C)O`, with “inactive”; and `CCCC(O)C(CC)CO` (stereo not given), with “inactive”; and `CC/C(=C(\c1ccccc1)c1ccc(OCCN(C)C)cc1)c1ccccc1`, with “inactive”. On the same count and under the same terms, with `c1coc(CNc2ncnc3nc[nH]c23)c1` the entry was “inactive”; with `CC(C)(C)c1cccc(O)c1`, “inactive”; with `COc1ccc(OC)cc1`, “inactive”. Take `NCCN1CCNCC1`: the compound was classed as inactive. On the same count and under the same terms, with `C/C=C(\C)C(=O)OC/C=C(\C)CCC=C(C)C` the entry was “inactive”; with `N#CCCCC(C#N)CCC#N` (stereo not given), “inactive”. Still for that read-out and setting: then `OCC=Cc1ccccc1`, with “inactive”. The same measure, in the same setting: then `Nc1cc([N+](=O)[O-])ccc1C(=O)O`, with “inactive”; and `NC(N)=S`, with “inactive”. For the compound `N=C1N=C(N)c2ccccc21`, the call was inactive.

For the compound `CCCCOC(=O)C(C)OC(=O)CCC` (stereo not given), the outcome was inactive. Still for that read-out and setting: with `O=C1CCC(=O)N1` the entry was “inactive”; with `COC(=O)C(C)Oc1ccc(Oc2ncc(C(F)(F)F)cc2Cl)cc1` (stereo not given), “inactive”; with `CN(C)c1ccc(C=O)cc1`, “inactive”. Still for that read-out and setting: with `NC(=O)c1cnccn1` the entry was “inactive”; with `O=C(O)c1cccc(Cl)n1`, “inactive”; with `CC(C)CCOC(=O)CC(C)C`, “inactive”. Still for that read-out and setting: then `CCCCCCCCCCOC(=O)c1ccccc1C(=O)OCCCCCCCC`, with “inactive”.
